Data: the supplement of paper PMC11732987, “Enantioselective OTUD7B fragment discovery through chemoproteomics screening and high-throughput optimisation” (Communications Chemistry, 2025)

What was measured:
Assay in all cases: log2 ratio of Biotin-Ahx-Ub-VS probe labelling (fragment/DMSO); higher = less target engagement (more negative = stronger competition), active = hit call of the paper (q ≤ 0.05, log2 ratio ≤ -1)
Conditions in all cases: compound concentration: 200 uM; treatment time: 3 h
USP34 = USP34 (UniProt Q70CQ2)
In short: (§1)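 HEK293T lysate in Tris/CHAPS/IGEPAL buffer with protease inhibitors (495 µg per sample) was given fragment at 200 µM or vehicle for 3 h, in triplicate. It then received Biotin-Ahx-Ub-VS at 0.5 µM final for 1 h. Labelled DUBs were NeutrAvidin-enriched, digested with LysC and trypsin, and run by diaPASEF LC-MS/MS. Values are average log2 fragment/vehicle ratios by unpaired t-test on global-median-normalised Spectronaut quantities of proteins with ≥2 unique peptides.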

USP36 = molecular target: T1, USP36 (UniProt Q9P275)
T1 sequence (whole entry): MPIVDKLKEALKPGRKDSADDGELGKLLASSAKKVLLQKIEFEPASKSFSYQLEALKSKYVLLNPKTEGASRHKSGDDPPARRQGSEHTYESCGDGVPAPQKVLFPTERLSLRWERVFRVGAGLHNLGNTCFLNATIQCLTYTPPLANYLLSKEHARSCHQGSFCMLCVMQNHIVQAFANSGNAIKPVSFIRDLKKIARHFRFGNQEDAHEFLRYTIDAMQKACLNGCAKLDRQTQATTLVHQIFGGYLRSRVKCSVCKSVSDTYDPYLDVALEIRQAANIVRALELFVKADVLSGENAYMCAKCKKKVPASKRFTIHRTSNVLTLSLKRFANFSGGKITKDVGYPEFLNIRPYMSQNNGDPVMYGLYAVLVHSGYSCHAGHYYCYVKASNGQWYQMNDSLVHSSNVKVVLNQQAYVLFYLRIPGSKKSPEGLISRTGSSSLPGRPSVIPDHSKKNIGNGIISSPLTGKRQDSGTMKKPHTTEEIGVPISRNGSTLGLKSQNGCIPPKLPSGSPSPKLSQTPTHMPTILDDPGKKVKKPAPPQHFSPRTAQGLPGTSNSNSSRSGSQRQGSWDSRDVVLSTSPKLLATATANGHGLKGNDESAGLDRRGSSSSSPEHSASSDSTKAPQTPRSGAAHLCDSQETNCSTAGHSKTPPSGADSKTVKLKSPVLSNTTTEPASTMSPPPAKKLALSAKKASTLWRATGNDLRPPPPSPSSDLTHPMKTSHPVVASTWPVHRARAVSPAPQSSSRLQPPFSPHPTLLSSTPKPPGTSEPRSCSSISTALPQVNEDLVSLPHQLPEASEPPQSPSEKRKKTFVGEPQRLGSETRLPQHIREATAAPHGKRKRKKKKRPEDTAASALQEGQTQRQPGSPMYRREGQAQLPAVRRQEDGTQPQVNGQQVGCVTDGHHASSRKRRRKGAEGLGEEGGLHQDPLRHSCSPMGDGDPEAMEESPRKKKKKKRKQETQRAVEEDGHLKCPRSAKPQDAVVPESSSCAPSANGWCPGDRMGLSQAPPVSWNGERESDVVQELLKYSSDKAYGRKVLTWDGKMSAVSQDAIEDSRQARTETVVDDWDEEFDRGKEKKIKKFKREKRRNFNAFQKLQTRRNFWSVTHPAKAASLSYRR
In short: as §1

USP38 = molecular target: T2, USP38 (UniProt Q8NB14)
T2 sequence (whole entry): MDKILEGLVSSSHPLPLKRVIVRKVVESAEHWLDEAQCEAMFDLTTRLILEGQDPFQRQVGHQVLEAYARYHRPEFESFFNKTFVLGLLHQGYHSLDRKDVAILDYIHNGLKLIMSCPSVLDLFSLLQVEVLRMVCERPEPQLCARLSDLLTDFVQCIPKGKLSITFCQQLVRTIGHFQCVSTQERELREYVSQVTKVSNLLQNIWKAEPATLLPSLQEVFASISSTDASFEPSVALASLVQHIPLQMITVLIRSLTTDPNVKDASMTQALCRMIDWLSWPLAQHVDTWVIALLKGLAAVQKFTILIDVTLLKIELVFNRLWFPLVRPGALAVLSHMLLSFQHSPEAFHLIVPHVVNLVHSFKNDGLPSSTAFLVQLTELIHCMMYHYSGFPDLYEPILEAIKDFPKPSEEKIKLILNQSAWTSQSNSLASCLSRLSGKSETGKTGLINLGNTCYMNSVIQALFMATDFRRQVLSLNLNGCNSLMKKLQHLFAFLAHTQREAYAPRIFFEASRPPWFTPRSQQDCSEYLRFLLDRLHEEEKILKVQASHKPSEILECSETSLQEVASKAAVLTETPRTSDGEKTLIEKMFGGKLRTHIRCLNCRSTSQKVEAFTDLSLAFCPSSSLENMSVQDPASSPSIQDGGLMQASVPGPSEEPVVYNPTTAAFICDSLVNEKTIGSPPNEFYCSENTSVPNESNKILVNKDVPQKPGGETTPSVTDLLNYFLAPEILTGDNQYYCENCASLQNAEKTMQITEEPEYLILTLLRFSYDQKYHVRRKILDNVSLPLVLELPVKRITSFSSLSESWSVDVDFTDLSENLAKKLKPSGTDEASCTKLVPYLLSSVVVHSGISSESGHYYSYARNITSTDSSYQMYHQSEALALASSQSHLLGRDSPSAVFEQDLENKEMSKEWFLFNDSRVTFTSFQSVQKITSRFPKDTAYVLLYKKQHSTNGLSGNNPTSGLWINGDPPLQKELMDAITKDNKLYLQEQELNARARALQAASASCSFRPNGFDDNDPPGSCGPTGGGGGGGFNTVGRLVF
In short: as §1

USP39 = molecular target: T3, USP39 (UniProt Q53GS9)
T3 sequence (whole entry): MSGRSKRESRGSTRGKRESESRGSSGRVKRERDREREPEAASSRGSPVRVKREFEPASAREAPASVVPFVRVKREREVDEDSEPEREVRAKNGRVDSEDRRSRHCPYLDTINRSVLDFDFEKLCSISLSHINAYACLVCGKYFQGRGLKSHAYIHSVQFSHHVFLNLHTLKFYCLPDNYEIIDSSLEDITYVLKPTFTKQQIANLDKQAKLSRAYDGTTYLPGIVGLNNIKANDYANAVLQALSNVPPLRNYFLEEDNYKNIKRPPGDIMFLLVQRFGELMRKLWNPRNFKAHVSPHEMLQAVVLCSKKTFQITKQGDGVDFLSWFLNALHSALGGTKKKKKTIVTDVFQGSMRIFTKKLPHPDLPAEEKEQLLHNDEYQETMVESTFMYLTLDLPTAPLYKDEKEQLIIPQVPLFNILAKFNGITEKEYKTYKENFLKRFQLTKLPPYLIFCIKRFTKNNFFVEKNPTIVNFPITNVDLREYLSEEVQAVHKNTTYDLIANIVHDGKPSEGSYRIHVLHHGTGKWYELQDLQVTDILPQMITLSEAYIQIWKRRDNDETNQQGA
In short: as §1

USP4 = molecular target: T4, USP4 (UniProt Q13107)
T4 sequence (whole entry): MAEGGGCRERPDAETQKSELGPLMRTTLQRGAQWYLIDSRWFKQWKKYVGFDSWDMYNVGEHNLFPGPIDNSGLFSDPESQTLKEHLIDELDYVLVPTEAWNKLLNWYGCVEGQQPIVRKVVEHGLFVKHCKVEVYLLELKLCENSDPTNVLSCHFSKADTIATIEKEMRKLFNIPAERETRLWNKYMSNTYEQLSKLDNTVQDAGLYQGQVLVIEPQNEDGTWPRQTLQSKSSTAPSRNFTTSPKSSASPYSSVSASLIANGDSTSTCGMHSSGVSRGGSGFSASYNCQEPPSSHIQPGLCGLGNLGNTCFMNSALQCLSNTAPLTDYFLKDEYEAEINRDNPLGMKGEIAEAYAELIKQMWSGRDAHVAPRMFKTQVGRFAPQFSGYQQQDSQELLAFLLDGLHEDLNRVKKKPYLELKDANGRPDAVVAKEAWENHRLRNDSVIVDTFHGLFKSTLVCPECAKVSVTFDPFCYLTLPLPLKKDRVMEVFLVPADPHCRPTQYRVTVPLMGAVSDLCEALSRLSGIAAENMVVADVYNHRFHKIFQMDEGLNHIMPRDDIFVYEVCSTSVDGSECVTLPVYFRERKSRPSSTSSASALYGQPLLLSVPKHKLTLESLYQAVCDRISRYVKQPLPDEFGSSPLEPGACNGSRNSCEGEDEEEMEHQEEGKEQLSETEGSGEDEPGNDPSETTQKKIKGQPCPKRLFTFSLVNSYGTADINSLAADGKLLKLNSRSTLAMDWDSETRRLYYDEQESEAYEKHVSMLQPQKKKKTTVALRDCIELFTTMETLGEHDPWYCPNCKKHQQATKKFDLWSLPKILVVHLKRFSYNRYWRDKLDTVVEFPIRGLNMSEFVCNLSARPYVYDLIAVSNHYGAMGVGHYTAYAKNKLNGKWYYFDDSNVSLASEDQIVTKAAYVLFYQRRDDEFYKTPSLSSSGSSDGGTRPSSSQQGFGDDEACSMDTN
In short: as §1

Measured: log2 ratio of Biotin-Ahx-Ub-VS probe labelling

Chain of USP34 (Q70CQ2 whole entry, the tested form may be a part): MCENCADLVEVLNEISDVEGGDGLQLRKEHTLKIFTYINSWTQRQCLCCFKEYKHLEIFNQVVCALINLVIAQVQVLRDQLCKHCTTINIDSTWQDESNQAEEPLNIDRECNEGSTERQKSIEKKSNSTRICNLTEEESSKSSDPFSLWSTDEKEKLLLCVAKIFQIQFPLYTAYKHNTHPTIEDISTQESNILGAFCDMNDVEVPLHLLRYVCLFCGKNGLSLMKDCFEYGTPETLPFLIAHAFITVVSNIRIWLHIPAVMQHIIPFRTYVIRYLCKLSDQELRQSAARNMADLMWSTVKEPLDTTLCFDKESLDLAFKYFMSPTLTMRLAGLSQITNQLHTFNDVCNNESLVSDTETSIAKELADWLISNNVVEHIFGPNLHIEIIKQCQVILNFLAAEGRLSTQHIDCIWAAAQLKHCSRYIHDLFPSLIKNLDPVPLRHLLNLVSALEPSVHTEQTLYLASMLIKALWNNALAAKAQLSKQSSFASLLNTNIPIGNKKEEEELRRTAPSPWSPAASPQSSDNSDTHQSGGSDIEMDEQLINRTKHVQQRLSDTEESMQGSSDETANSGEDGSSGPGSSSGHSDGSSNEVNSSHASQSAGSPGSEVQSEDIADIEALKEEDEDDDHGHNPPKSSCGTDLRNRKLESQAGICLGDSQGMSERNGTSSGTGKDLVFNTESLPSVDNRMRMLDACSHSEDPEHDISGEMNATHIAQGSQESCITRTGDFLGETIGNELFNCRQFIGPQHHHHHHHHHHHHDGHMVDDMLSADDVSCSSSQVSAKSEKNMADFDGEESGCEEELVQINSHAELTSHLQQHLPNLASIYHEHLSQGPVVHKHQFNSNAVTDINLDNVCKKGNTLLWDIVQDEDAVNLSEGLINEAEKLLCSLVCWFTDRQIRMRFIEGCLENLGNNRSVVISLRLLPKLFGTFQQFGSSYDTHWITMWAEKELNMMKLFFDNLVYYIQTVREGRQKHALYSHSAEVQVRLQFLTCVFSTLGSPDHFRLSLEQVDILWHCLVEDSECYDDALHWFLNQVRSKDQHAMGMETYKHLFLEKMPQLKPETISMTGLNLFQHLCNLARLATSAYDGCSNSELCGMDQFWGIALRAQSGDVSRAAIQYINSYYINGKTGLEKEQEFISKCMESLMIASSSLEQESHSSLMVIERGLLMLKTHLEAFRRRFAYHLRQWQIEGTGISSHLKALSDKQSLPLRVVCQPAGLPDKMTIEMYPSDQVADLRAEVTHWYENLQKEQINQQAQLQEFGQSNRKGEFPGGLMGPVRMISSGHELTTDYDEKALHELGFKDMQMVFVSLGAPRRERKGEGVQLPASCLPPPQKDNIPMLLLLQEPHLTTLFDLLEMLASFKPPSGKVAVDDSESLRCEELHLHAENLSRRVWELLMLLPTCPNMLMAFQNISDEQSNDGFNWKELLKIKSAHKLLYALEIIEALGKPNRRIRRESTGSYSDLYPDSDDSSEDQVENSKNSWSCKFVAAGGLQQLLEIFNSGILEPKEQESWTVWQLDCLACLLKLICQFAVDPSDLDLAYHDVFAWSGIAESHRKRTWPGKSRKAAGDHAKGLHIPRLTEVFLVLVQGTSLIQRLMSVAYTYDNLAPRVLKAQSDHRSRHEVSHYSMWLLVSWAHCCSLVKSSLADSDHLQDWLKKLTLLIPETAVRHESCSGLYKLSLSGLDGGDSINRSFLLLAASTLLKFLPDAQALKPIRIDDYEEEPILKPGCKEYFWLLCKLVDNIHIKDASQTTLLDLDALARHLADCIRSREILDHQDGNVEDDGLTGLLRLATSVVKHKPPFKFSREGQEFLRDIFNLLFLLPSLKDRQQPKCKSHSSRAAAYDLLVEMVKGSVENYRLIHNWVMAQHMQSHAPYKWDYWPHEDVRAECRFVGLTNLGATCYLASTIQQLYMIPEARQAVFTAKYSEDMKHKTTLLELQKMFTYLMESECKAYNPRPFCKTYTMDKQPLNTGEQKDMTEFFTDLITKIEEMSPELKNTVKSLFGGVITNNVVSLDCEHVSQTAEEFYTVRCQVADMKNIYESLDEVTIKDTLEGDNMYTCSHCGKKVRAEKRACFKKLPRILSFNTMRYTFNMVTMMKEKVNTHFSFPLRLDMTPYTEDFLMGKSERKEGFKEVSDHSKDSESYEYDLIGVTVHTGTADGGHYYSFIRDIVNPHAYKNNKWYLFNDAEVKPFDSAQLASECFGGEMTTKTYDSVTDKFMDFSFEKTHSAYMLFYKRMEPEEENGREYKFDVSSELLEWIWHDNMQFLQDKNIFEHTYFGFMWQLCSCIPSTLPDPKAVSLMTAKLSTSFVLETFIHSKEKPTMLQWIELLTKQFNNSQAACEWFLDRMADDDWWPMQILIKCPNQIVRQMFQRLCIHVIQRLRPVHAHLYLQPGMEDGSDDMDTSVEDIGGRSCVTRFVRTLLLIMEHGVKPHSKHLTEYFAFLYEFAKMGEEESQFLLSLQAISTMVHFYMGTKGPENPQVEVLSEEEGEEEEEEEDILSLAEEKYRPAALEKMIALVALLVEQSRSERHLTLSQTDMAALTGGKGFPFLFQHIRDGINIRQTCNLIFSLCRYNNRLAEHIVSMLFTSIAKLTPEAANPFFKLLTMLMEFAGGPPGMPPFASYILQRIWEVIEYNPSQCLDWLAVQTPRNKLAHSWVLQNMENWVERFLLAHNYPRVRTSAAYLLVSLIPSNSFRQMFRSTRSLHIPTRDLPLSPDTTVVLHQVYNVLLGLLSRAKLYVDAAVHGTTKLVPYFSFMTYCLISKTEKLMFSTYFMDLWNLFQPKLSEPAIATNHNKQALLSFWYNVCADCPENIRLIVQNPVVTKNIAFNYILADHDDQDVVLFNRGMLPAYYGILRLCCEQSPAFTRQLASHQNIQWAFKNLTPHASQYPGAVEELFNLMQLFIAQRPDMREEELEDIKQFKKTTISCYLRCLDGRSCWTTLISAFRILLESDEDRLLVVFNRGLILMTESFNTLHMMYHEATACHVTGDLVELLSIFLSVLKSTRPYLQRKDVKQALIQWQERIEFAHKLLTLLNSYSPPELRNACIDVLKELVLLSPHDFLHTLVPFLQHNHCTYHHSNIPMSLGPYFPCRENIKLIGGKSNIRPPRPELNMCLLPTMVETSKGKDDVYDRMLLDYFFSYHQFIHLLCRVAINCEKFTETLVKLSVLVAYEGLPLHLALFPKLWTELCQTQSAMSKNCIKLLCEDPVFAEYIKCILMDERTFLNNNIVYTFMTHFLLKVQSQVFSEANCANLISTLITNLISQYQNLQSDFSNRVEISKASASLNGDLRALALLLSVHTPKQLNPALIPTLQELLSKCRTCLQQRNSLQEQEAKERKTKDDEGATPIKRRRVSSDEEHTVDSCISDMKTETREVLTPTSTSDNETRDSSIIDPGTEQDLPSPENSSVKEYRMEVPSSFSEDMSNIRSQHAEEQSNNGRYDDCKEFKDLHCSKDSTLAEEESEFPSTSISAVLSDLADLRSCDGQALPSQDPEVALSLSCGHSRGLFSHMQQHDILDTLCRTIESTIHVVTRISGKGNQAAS

CS(=O)(=O)N1CCCN(C(=O)CCl)CC1
inactive: USP34 -0.016 | USP36 -0.255 | USP38 -0.0208 | USP39 0.0871 | USP4 -0.0865
